Values joined by “and” are separate entries in the source; they are usually repeats but may differ in a detail not shown here. Equal values may be shown once. Results filed as inconclusive are left out. Active and inactive are the calls of the source. Calls come from the whole dose curve; as a rule, active = well fitted curve in the direction sought with a large enough effect; inconclusive = small, poorly fitted or top-dose-only effect, or another doubt; inactive = no such curve, though single readings can be large; an effect the other way counts as inactive or inconclusive.

Assay [1] can be described thus: Primary qHTS for inhibitors of nuclear receptor binding SET domain protein 2 (NSD2) in an isogenic RCH-ACV NSD2 p.E1099K mutant (9B) (AID 1645876). Note: nearly all actives have a fitted effect of over 70% in size. Note: potency is the fitted concentration of half-maximal effect. A general note: qHTS replaces the single test concentration by a dilution series.
Assay [2] can be described thus: Primary qHTS for inhibitors of nuclear receptor binding SET domain protein 2 (NSD2) in an RCH-ACV wild type WT cells (2C) (AID 1645877). For activity change, negative = cell killing: % is set by controls: 0 for no effect and ±100 for the full control effect. Note: nearly all actives have a fitted effect of over 70% in size. Note: potency is the fitted concentration of half-maximal effect.
Assay [3] has as its target Catechol O-methyltransferase (Homo sapiens) (UniProt P21964). As to the kind of experiment: Confirmatory Screen for Target Class Profiling of Small Molecule Inhibitors of Methyltransferases (AID 1745852). Particulars: MTase-Glo luminescence, SAH detection, recombinant enzyme; measured here: COMT max response; stronger effect = lower value.

Sequence of Catechol O-methyltransferase (Homo sapiens) (P21964 whole entry, looked up): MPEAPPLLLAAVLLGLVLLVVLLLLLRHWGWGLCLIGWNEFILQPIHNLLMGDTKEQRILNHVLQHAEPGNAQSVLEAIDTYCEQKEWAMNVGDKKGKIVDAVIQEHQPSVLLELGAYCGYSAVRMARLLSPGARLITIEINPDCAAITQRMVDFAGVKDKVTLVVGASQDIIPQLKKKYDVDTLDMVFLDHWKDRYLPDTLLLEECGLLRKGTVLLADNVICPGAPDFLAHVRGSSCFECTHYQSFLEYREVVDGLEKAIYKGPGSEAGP

In the case of `Cc1ccc([N+](=O)[O-])cc1S(=O)(=O)N(C)/N=C/c1cnc2ccc(Br)cn12`, the Potency is 12.9 nM (active) and 93.4 nM (active) in assay [1]; 20.6 nM (active) and 74.2 nM (active) in assay [2]. For the same compound, the activity in assay [3] was -16.2%. As for `C=C1C(=O)O[C@@H]2/C=C(\C)C(=O)/C=C/[C@](C)(O)C[C@@H](OC(=O)C(C)C)[C@@H]12`, the Potency is 401 nM (active) in assay [1] and 0.284 µM (active) in assay [2]. In addition, the activity in assay [3] is -80.2%. For `CC(C)CC1NC(=O)C(C)NC(=O)C(CC(C)C)OC(=O)CCCNC1=O` (centres undefined), the Potency result in assay [1] and in assay [2] was “inactive” throughout. In the case of `O=C(O)c1ccc(CN2CCC(CN[C@@H]3C[C@H]3c3ccccc3)CC2)cc1`, the Potency entry in assay [1] and in assay [2] was “inactive” throughout. Further, the activity in assay [3] was 4.43%. For the compound `C/C=C/c1cc(OC)c2c(c1)[C@@H](C)[C@@H](c1ccc(O)c(OC)c1)O2`, the Potency in assay [1] is 8980 nM (active); in assay [2] it was 14.2 µM (active). In assay [3], the activity was -61.3%. Taken in the same sequence, the figures for `O=C(O)/C=C/c1ccc(-c2ccc(O)c(C34CC5CC(CC(C5)C3)C4)c2)cc1` were 325 nM (active), 0.145 µM (active) and 0.235%.

`C=C(C(=O)OC)C1C(O)CC2(C)C(O)CCC(=O)C2C1O` (centres undefined): the Potency result in assay [1] and in assay [2] was “inactive” throughout. Take `NCCCNc1ccc(Nc2nccc(Nc3cc(C4CC4)[nH]n3)n2)cc1`: the Potency in assay [1] was 578 nM (active); in assay [2], 0.515 µM (active). Further, in assay [3], the activity was -13.5%. Take `CC(O)/C=C/C1(O)C2(C)COC1(C)CC(O)C2` (centres undefined): the Potency result in assay [1] and in assay [2] was “inactive” each time.

In the case of `CCC(C)C(=O)OC1CC(O)C23C4OCC5(C(O)CC2C1(C)C(O)O4)C3C(=O)C(O)C1(C)C(O)(c2ccoc2)CC2OC251` (centres undefined), the Potency in assay [1] is 136 nM (active); in assay [2] it was 0.0765 µM (active). In addition, the activity in assay [3] was -73%.

In the case of `COC(=O)C1=C2Nc3ccccc3C23CCN2CCCC(C(C)O)(C1)C23` (centres undefined), the Potency result in assay [1] and in assay [2] was “inactive” in each case. Further, the activity in assay [3] is -1.85%. Turning to `CN1CCN(C(=O)c2ccc3cc(CCNc4ncnc5ccc(C#N)cc45)ccc3c2)CC1`, the Potency in assay [2] was 1.32 µM (active). Also, in assay [3], the activity was -7.48%. Consider `COC(=O)C1(C)CCC2(C(=O)O)CCC3(C)C(=CCC4C5(C)CC(O)C(OC6OCC(O)C(O)C6O)C(C)(CO)C5CCC43C)C2C1` (centres undefined), for which, in assay [2], the Potency entry is “inactive”. Same read-out and setting: to `COc1ccc(CCC(=O)c2c(O)cc(O)cc2O[C@@H]2O[C@H](CO)[C@@H](O)[C@H](O)[C@H]2O)cc1` belongs 8.93 µM (active). For the compound `CC/C=C\CCO[C@@H]1O[C@H](CO)[C@@H](O)[C@H](O)[C@H]1O`, the Potency entry in assay [1] and in assay [2] was “inactive” throughout. Moreover, in assay [3], the activity is -74.1%.

As to `C=C1C(=O)OC2CC3(C)C(CC12)C(C)=CC(O)C3OC(C)=O` (centres undefined), the activity in assay [3] was -65.4%. Consider `CC1=C(C(=O)OCc2ccccc2)C(c2ccc(-c3ccccc3)cc2)NC(=O)N1CCCCCC(=O)O` (centres undefined), for which the Potency result in assay [1] is “inactive”. For the same compound, in assay [3], the activity is -3.43%. For the compound `C[C@@H]1O[C@@H](O[C@H]2[C@H](O[C@H]3CC[C@@]4(C)C(CC[C@]5(C)C4C=C[C@]46OC[C@@]7(CCC(C)(C)C[C@H]74)[C@@H](O)C[C@]65C)[C@]3(C)CO)O[C@H](CO)[C@@H](O)[C@@H]2O[C@@H]2O[C@H](CO)[C@@H](O[C@@H]3O[C@@H](C)[C@H](O)[C@@H](O)[C@H]3O)[C@H](O)[C@H]2O)[C@H](O)[C@H](O)[C@H]1O` (some centres undefined), in assay [2], the Potency was 3.88 µM (active). Same read-out and setting: in the case of `C=C1CCC2C(C(C)(C)O)CCC2(C)CC(O)C(=C)CCC1O` (centres undefined) it was 10.1 µM (active); in that of `O=C(O)CCCCCC[C@H]1C(=O)NC(=O)N1CC[C@@H](O)C1CCCCC1`, “inactive”. On the same count and under the same terms, to `CC1=CCC2C(C)(C)CCC[C@]2(C)[C@@]12CC[C@](C)(CC(=O)O)O2` (some centres undefined) belongs “inactive”; to `CO[C@H]1/C=C\O[C@@]2(C)Oc3c(C)c(O)c4c(O)c(c5c(nc6cc(C)ccn65)c4c3C2=O)NC(=O)/C(C)=C\C=C/[C@H](C)[C@H](O)[C@@H](C)[C@@H](O)[C@@H](C)[C@H](OC(C)=O)[C@@H]1C`, 10.3 µM (active). Regarding `Cc1nc([C@](C)(O)CO)sc1-c1cnc(N)c(O[C@H](C)c2cc(F)ccc2-n2nccn2)c1`, the Potency is 8330 nM (active) in assay [1] and 13.2 µM (active) in assay [2]. Also, the activity in assay [3] is -59.6%. In the case of `C[C@@H]1O[C@@H](O[C@H]2[C@H](O)[C@@H](O)[C@H](O[C@H]3[C@H](O[C@H]4CC[C@@]5(C)C(=CC[C@@H]6C5CC[C@]5(C)[C@@H]7[C@H](C[C@@H]65)O[C@]5(CC[C@@](C)(CO[C@@H]6O[C@H](CO)[C@@H](O)[C@H](O)[C@H]6O)O5)[C@H]7C)C4)O[C@H](CO)[C@@H](O)[C@@H]3O)O[C@@H]2CO)[C@H](O)[C@H](O)[C@H]1O` (some centres undefined), the Potency in assay [2] is 2.18 µM (active). With `C=C[C@H]1[C@H](O[C@@H]2O[C@H](CO)[C@@H](O)[C@H](O)[C@H]2O)OC=C(C(=O)OC)[C@H]1C/C=C(/C=O)[C@@H]1C(C(=O)OC)=CO[C@@H](O[C@@H]2O[C@H](CO)[C@@H](O)[C@H](O)[C@H]2O)[C@@H]1C=C`, the Potency result in assay [1] and in assay [2] was “inactive” each time. In addition, the activity in assay [3] is -65.2%. `C/C=C/c1ccc2c(c1)[C@@H](C)[C@H](c1ccc(O)cc1)O2`: in assay [3], the activity was -8.28%. In the case of `CC12CCC(OC3OC(CO)C(O)C(OC4OC(CO)C(O)C(O)C4O)C3O)CC1=CCC1C2CCC2(C)/C(=C3/COC(=O)C3)CCC12O` (centres undefined), the Potency entry in assay [2] was “inactive”. On the same count and under the same terms, in the case of `CCC[C@@H]1O[C@@H]2C[C@H]3[C@@H]4CCC5=CC(=O)C=C[C@]5(C)[C@H]4[C@@H](O)C[C@]3(C)[C@]2(C(=O)CO)O1` it was 0.0058 µM (active). On to `CC(CCC1(O)OC2CC3C4CCC5CC(O[C@@H]6O[C@H](CO)[C@@H](O)[C@H](O)[C@H]6O[C@@H]6O[C@@H](C)[C@H](O)[C@@H](O)[C@H]6O)C(O)CC5(C)C4CCC3(C)C2C1C)CO[C@@H]1O[C@H](CO)[C@@H](O)[C@H](O)[C@H]1O` (some centres undefined), for which the activity change, negative = cell killing in assay [2] was -13.5% [at 9.23 µM] (inactive). As for `C=C1C(=O)O[C@@H]2C[C@H](C)[C@@]3(O)C=C(C(C)=O)[C@]4(CC3C[C@H]12)C(=O)O[C@H]1C[C@@H](C)C(CCC(C)=O)=CC[C@H]14` (some centres undefined), the Potency in assay [2] was 8.93 µM (active). On to `CC(C)=C/C=C\[C@H](C)[C@H]1CC[C@]2(C)C[C@@H]3C(C)=CC(=O)C3/C(CO)=C\C[C@@H]12` (some centres undefined), for which, in assay [2], the Potency is 11.3 µM (active).

Turning to `N[C@H]1Cc2ccccc2N(O)C1=O`, the Potency in assay [2] is 12.9 µM (active).

The values above are taken from PubChem BioAssay (NCATS).
